# Source: PubChem BioAssay (National Center for Advancing Translational Sciences (NCATS))
# DT40 TDP1 CPT – growth inhibition of DT40 Tdp1-/-;hTDP1 cells with camptothecin (screen for TDP1 inhibitors). chicken DT40 Tdp1-/-;hTDP1 cells + 20 nM CPT, ATP luminescence, 48 h. Potency, µM (top dose mostly 46.2 µM), for the others: top-dose activity change, negative = growth inhibition, usual class: inhibitors. 12% of 420,000 active. AID 686979; also: potency is read from the fitted curve at half-maximal effect; nearly all actives have a fitted effect of over 55% in size
#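 Chicken DT40 Tdp1-/- cells stably complemented with human TDP1 were seeded at 400 cells/well in medium containing 20 nM camptothecin, exposed to pin-transferred compounds, and grown at 37 °C for at least 48 hr. Viability was read as ATP luminescence.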
# HT1080 IDH1KD tx – toxicity to HT-1080 IDH1 knockdown cells (counter line); Potency, µM (series often up to 46.1 µM), for inactives: at the top dose activity, negative = toxicity, most hits filed as cytotoxic; HT-1080 IDH1 knockdown viability, ATP luminescence, 48 h; AID 686971; 2% of 360,000 active;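 also: potency is read from the fitted curve at half-maximal effect; 0% = DMSO wells and -100% = cell-free medium wells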
#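 Luminescent ATP read-out (CellTiter-Glo, 10 min at room temperature) after 48 h compound exposure at 37 °C gave viability of IDH1-knockdown HT-1080 cells. Activity was normalised to DMSO and cell-free wells, then fitted as concentration-response curves.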
# DT40 TDP1 no CPT – qHTS for Inhibitors of human tyrosyl-DNA phosphodiesterase 1 (TDP1): qHTS in cells in absence of CPT. DT40 Tdp1-/- hTDP1 cells, no CPT, ATP luminescence, 48 h. Potency, µM (highest dose often 46.2 µM), without a hit: at the highest dose activity change, negative = growth inhibition, actives largely listed as inhibitors. 15% of 420,000 active. AID 686978, 2013; also: potency is read from the fitted curve at half-maximal effect; nearly all actives have a fitted effect of over 55% in size
#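 Cells were dispensed at 400 per well, compounds added by pin tool, plates incubated ≥48 hr at 37 °C, then CellTiter-Glo added for 30 min at room temperature before luminescence reading. Line: DT40 Tdp1-/- complemented with hTDP1; camptothecin omitted.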
# HT1080-NT tox – kills 2HG-producing HT-1080-NT fibrosarcoma cells; HT-1080-NT fibrosarcoma viability, CellTiter-Glo ATP luminescence, 48 h; Potency, µM (titrated, usually from 46.1 µM), without a hit: at the highest dose activity, negative = less viability, actives largely listed as cytotoxic; 1.6% of 360,000 active;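 also: NT is the 2HG producing partner of a matched IDH1 knockdown line; potency is read from the fitted curve at half-maximal effect; 0% = DMSO-treated cells and -100% = media-only wells without cells; nearly all actives have a fitted effect of over 55% in size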
#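 Luminescent CellTiter-Glo readout after 48 hours of compound exposure at 37 degrees C defined viability of HT-1080-NT cells. Activity was normalized to DMSO wells and cell-free media wells; concentration-response curves were fitted and assigned curve classes.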
# IL1B secr inh – blocks inflammasome-driven IL-1 beta release; THP-1 LPS/ATP IL-1B secretion, AlphaLISA, 16 h; hits give low values; activity change, % at 57.5 µM; 4.7% of 360,000 active; AID 743279; in the data active = activity change below about -50%; inconclusive = mostly about -30% to -49%
#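 THP-1 cells pretreated 1 hr with compounds (up to 57.5 uM final), then stimulated with LPS (250 ng/mL final) plus ATP (1.25 mM final); secreted IL-1B measured by AlphaLISA after 16 hr, decreased signal indicating inhibition.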
# * hit, by the source's call; ? = inconclusive; . = not tested or not shown; [ ] = remark or other dose. Hits are enriched below; roughly 19% of the tested compounds scored in any of these assays. Unless noted, calls follow the shape of the dose curve; as a rule, active = well fitted curve in the direction sought with a large enough effect; inconclusive = small, poorly fitted or top-dose-only effect, or another doubt; inactive = no such curve, though single readings can be large; an effect the other way counts as inactive or inconclusive. Unless noted, % is scaled to controls: 0 for no effect and ±100 for the full control effect.
SMILES,DT40 TDP1 CPT,HT1080 IDH1KD tx,DT40 TDP1 no CPT,HT1080-NT tox,IL1B secr inh
CCC(=O)N1CCN(c2nnc(-c3ccccc3)c3ccccc23)CC1,-3%,8%,-22%,-2%,-13
O=C(/C=C/c1ccc(F)cc1)NC(=S)Nc1ccccc1O,?,-12%,18µM*,8%,?
CCOC(=O)c1ccc(NC(=O)CCC(=O)N2CCSc3ccccc32)cc1,23µM*,.,13µM*,.,.
Cc1c(C(=O)Nc2ccncc2)oc2ccccc12,21µM*,?,21µM*,-1%,3
COc1ccc(C(=O)N/C(=C\c2cn(C)c3ccccc23)C(=O)NCCCN2CCOCC2)cc1OC,1%,3%,31%,-2%,-15
COc1ccc2c(c1)c1c(c(=O)n(-c3cccc(Cl)c3)c(=O)n1CC(=O)N1CCCC1)n2C,23µM*,.,?,.,.
O=C1N2CCSC2=NC1(NS(=O)(=O)c1ccccc1)C(F)(F)F (stereo unspecified),0%,13%,-3%,11%,13
COc1ccc(NC(=O)c2cccc(-c3ccc(O)cc3)c2)cn1,15µM*,2.1µM*,21µM*,?,-74*
CCN(C(=O)c1ccc(NC(=O)C2CCCCC2C(=O)O)cc1)c1ccccc1 (stereo unspecified),14%,2%,-3%,2%,17
Cc1cc(NC(=O)COC(=O)c2cc([N+](=O)[O-])ccc2N2CCOCC2)ccc1Br,?,?,16µM*,?,?
C/C(=N\NC(N)=O)c1ccc(Cl)s1,1%,3%,4%,14%,14
C=CC[C@H](CC(=O)N(CCO)Cc1ccccc1)C(=O)N[C@@H](COC(=O)[C@H](CC=C)CC(=O)OC(C)(C)C)Cc1c[nH]c2ccccc12,15µM*,?,16µM*,?,-62*
Nc1nc(Nc2ccccc2F)nc(N2CCOCC2)c1[N+](=O)[O-],7%,-9%,-25%,1%,6
CC(C)COC(=O)Nc1nnc(Cc2ccccc2)s1,?,?,9.2µM*,?,32
CCOc1ccc(NC(=O)CSc2nc3c(oc4ccccc43)c(=O)n2-c2cc(C)cc(C)c2)cc1,-2%,.,2%,.,.
COc1ccnc(-n2cccc2/C=N/O)c1C#N,0%,-4%,-16%,9%,-2
Cc1ccc(NC(=O)CSc2nnnn2C2CC2)cc1S(=O)(=O)N1CCOCC1,-23%,-1%,-29%,-4%,33
CS(=O)(=O)c1ccc(-c2sc3ccccc3c2C#CCCO)cc1,16µM*,-12%,?,-19%,-18
CC(C)c1c(C(=O)NCc2cccnc2)cnn1-c1nccc(-c2cccs2)n1,24%[9.04 µM],.,?,.,.
CCOC(=O)c1ccc(-c2c(-c3cc(OC)c(OC)c(OC)c3)noc2C)cc1F,1.6µM*,1.8µM*,1µM*,?,42
CCCNc1ccc(S(=O)(=O)N(C(C)C)C(C)C)cn1,-5%,0%,?,9%,10
Cc1oc(-c2ccccc2NC(=O)C2CCCO2)nc1CNC(=O)c1cc(F)c(F)cc1F (stereo unspecified),-16%[9.04 µM],.,-1%,.,.
COc1cc(CNc2nc3c(C)cc(C)cc3s2)ccc1O,?,-30%,21µM*,?,-17
Cc1cc(N2CCCC2)ccc1/C=C1/C(=O)N(C)C(=S)N1C,9.2µM*,-18%,8.2µM*,?,27
Cc1[nH]c2ccccc2c1C(=O)COC(=O)c1ccccc1O,-2%,-1%,-27%,-1%,-1
SMILES,DT40 TDP1 CPT,HT1080 IDH1KD tx,DT40 TDP1 no CPT,HT1080-NT tox,IL1B secr inh
COc1ccc(N2CCN(C(=O)c3ccc4c(c3)N(Cc3cc(C)ccc3C)C(=O)c3ccccc3S4=O)CC2)cc1 (stereo unspecified),15µM*,.,12µM*,.,.
Cc1ccc(NC(=O)NNC(=O)c2cc3ccccc3cc2O)cc1C,-4%,4%,5%,-1%,9
CC1=NN(c2nc(-c3ccc(C)cc3)cs2)C(=O)C1N=Nc1ccc(C(N)=O)cc1 (stereo unspecified),4.6µM*,?,5.2µM*,-19%,40
Cc1ccsc1/C=N/Nc1nc(=O)[nH]nc1C,21µM*,21µM*,15µM*,23µM*,8
O=C1C=CC(=O)N1c1ccc(O)cc1,2.6µM*,-7%,2.3µM*,-2%,-8
O=C(CCNS(=O)(=O)c1cccc(C(F)(F)F)c1)NC1CC1,-3%,18%,18%,9%,-3
Cc1ccc(C(C)(C)C)c(OCC(=O)NCCc2nc3ccccc3[nH]2)c1,13µM*,.,7.3µM*,.,.
CCOc1ccc2oc(C(=O)NC3CC(C)(C)NC(C)(C)C3)c(C)c2c1,?,-1%,?,-14%,-12
Cc1cccc(-n2ncc3c(NCCCO)ncnc32)c1,-1%,2%,-8%,-9%,0
Cc1ccc2nc(N(CCCN(C)C)C(=O)c3ccc4ncsc4c3)sc2c1,16µM*,?,?,?,0
CCOC(=O)c1c(C)[nH]c(C)c1S(=O)(=O)N1CCC(C(=O)Nc2ccccn2)CC1,-2%,.,1%,.,.
CC(C)(C)OC(=O)N1CCC(c2c(C(=O)NC3CC3)cnn2-c2ccccc2)CC1,-3%,22%,5%,?,37
